This passage reports activity (Tm shift, normalised) results from PubChem BioAssay AID651658 (Broad Institute, 2012).

Several values for one entry are separate records, joined by “and”; a condition that tells them apart may be missing. Equal entries are not always repeated. The whole screen tested about 340,000 compounds, of which about 5,100 (1.5%) were called active. This excerpt belongs to a sample that is enriched for actives. A number with no mark means an inactive call.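 Rule for the calls: active = mean Tm shift, scaled 0 neutral to 100 positive control, at about 1.3% or above, every replicate too (limit read from the data); inconclusive = no clear call, values can overlap the other calls; inactive = the rest.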

In this experiment the target is Fibroblast growth factor 22 (Homo sapiens) (UniProt Q9HCT0). The experiment is described as follows: FGF22 ligand-induced thermal stabilization – biophysical, thermal shift, single point, FGF22 synaptogenesis inhibitor project, primary screen (AID 651658). The settings on record: recombinant FGF22 thermal shift, SYPRO orange fluorescence; at 9.99 µM; stronger effect = higher value; percent of sucrose octasulfate shift, DMSO zero.
Fibroblast growth factor 22 (Homo sapiens), sequence (Q9HCT0 whole entry, looked up): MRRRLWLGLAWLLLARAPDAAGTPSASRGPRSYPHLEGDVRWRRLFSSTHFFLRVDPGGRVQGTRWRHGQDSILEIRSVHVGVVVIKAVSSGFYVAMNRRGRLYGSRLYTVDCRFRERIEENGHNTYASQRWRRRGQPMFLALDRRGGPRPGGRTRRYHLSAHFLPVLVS
Turning to `O=C(CNC(=O)c1cccnc1)N/N=C/c1cc(Br)c(O)c(Br)c1`, the activity (Tm shift, normalised) was 0.674%.

Take `CSc1ccccc1NC(=O)CN(C)CC(=O)Nc1cccc(Br)c1`: the activity (Tm shift, normalised) is -0.022%.

Turning to `O=C(NCCc1c[nH]c2ccc(Cl)cc12)c1ccc([N+](=O)[O-])cc1`, the activity (Tm shift, normalised) is -0.153%.

As for `COc1ccccc1C(=O)Nc1ccccc1C(=O)Nc1ccccc1`, the activity (Tm shift, normalised) was -0.098%.

For the compound `C[C@@H]1CN([C@@H](C)CO)S(=O)(=O)c2ccc(C3=CCCC3)cc2O[C@H]1CN(C)C(=O)CC1CC1`, the activity (Tm shift, normalised) was -0.028%.

`COC(=O)C1=C(N)Oc2c(oc(CO)cc2=O)C1c1c(F)cccc1Cl` (stereo not drawn): the activity (Tm shift, normalised) is 43.6% (active).

As to `CCc1ccccc1NC(=O)CSc1nnc(-c2ccncc2)o1`, the activity (Tm shift, normalised) was -0.04%.

With `Oc1ccc(-c2nncn2-c2ccccc2)cc1`, the activity (Tm shift, normalised) was 43.1% (active).

Consider `Cc1ccc(S(=O)(=O)N(C)C[C@@H]2Oc3ccc(NS(=O)(=O)c4cccs4)cc3C(=O)N([C@@H](C)CO)C[C@H]2C)cc1`, for which the activity (Tm shift, normalised) was -0.456%.

As to `C[C@@H]1CN([C@H](C)CO)C(=O)Cc2cc(NC(=O)Nc3cccc4ccccc34)ccc2O[C@H]1CN(C)C(=O)Nc1ccc2c(c1)OCO2`, the activity (Tm shift, normalised) is -0.447%.

Turning to `CC(C)Cn1c(N2CCN(C(=O)/C=C/c3ccccc3)CC2)nc2ccccc21`, the activity (Tm shift, normalised) is -0.183%.

For `O=C(C[C@H]1C(=O)N(c2ccc(F)c(F)c2)C[C@@H]1Cc1ccccc1)Nc1ccccc1`, the activity (Tm shift, normalised) is -0.246%.

Regarding `C[C@@H]1CCCCO[C@H](CN(C)Cc2ccc3c(c2)OCO3)[C@H](C)CN([C@@H](C)CO)C(=O)c2cc(NS(=O)(=O)c3cccs3)ccc2O1`, the activity (Tm shift, normalised) is -0.357% and -0.044%.

Turning to `Cc1ccc(S(=O)(=O)N(C)C[C@@H]2Oc3cc(C4=CCCC4)ccc3S(=O)(=O)N([C@@H](C)CO)C[C@@H]2C)cc1`, the activity (Tm shift, normalised) was 1.23% (active).

For the compound `CO[C@H]1CN(C)C(=O)c2cc(NS(=O)(=O)c3ccccc3)ccc2OC[C@H](C)NC[C@@H]1C`, the activity (Tm shift, normalised) was -0.185%.

With `COC(=O)[C@@H]1[C@@H](CO)[C@@H]2Cn3c(ccc(-c4ccccc4)c3=O)[C@@H]2N1C(=O)C1CC1`, the activity (Tm shift, normalised) is -0.013%.

Take `COc1cc(C)ccc1OCC(=O)OCC(=O)c1ccc[nH]1`: the activity (Tm shift, normalised) is 43.3% (active).

Regarding `CCOc1ccc(NC(=O)CC2C(=O)N(c3ccccc3)C(=O)N2CCOC)cc1` (stereo not drawn), the activity (Tm shift, normalised) was -0.014%.

For the compound `O=C(N[C@H]1CC[C@@H](CCNS(=O)(=O)c2ccccc2)O[C@@H]1CO)c1cnccn1`, the activity (Tm shift, normalised) was -0.268%.

Regarding `Cn1cc(Cl)c(C(=O)NNC(=S)Nc2cccc(Cl)c2)n1`, the activity (Tm shift, normalised) is 44.2% (active).

In the case of `O=C(C1CCCCC1)N1CC2(C1)[C@H](c1ccccc1)[C@@H](CO)N2Cc1cncnc1`, the activity (Tm shift, normalised) was -0.162%.

In the case of `Cn1cc(-c2ccccc2)cc(C#N)c1=O`, the activity (Tm shift, normalised) is 0.065%.

On to `O=C(Oc1ccc(C(=S)N2CCOCC2)cc1)c1ccc(F)cc1`, for which the activity (Tm shift, normalised) is -0.154%.

Regarding `CN1CCN(/N=C/c2ccc(-c3ccc([N+](=O)[O-])cc3)o2)CC1`, the activity (Tm shift, normalised) was 42.9% (active).

With `COc1cc2c(=O)n(C)c3ccccc3c2cc1OC`, the activity (Tm shift, normalised) is 0.02%.

`COc1ccc(S(=O)(=O)N(CC(=O)N/N=C/c2ccc(C(=O)O)cc2)Cc2ccccc2)cc1OC`: the activity (Tm shift, normalised) is -0.204%.

With `COc1cccc(NC(=O)N2[C@@H]3CNC[C@H]2C3c2ccc(-c3ccncc3)cc2)c1` (stereo partly drawn), the activity (Tm shift, normalised) is 0.042% and -0.443%.

For `C[C@H]1CN([C@@H](C)CO)C(=O)c2cc(NC(=O)Cc3cn(C)c4ccccc34)ccc2O[C@@H]1CN(C)Cc1ccc(Cl)c(Cl)c1`, the activity (Tm shift, normalised) was 0.161%.

Consider `CN(CCc1ccccc1)C(=O)c1cccc(NC(=O)Cc2ccc([N+](=O)[O-])cc2)c1`, for which the activity (Tm shift, normalised) was -0.076%.

Turning to `CCCNC(=O)N1CC2(CN(C(=O)c3cnccn3)C2)c2c([nH]c3cc(OC)ccc23)[C@@H]1CO`, the activity (Tm shift, normalised) is 0.028%.

Regarding `COc1ccccc1-c1ccc2c(c1)O[C@H](CN(C)C(=O)c1cccnc1)[C@H](C)CN([C@@H](C)CO)S2(=O)=O`, the activity (Tm shift, normalised) is -0.096%.

As to `CS(=O)(=O)c1ccc2nc(NC(=O)c3ccc(Cl)nc3)sc2c1`, the activity (Tm shift, normalised) is 1.36% (active).

In the case of `COc1ccc(CN(C)C[C@H]2OCCCC[C@@H](C)Oc3ccc(NS(=O)(=O)c4ccccc4)cc3C(=O)N([C@@H](C)CO)C[C@@H]2C)cc1`, the activity (Tm shift, normalised) is 0.068%.

`O=C(N[C@H]1CC[C@@H](CCNS(=O)(=O)c2cccc(Cl)c2)O[C@@H]1CO)c1ccccc1`: the activity (Tm shift, normalised) was -0.047%.

For the compound `COc1ccc(S(=O)(=O)N[C@@H]2CC[C@@H](CC(=O)N3CCC(Cc4ccccc4)CC3)O[C@@H]2CO)cc1`, the activity (Tm shift, normalised) is 0.502%.

On to `O=C(C[C@H]1C=C[C@H](NC(=O)Nc2cc(F)ccc2F)[C@H](CO)O1)Nc1ccccc1`, for which the activity (Tm shift, normalised) is 0.041%.

As for `Oc1ccc(-c2nnc(Nc3ccccc3)c3ccccc23)cc1`, the activity (Tm shift, normalised) is 0.298%.

Turning to `COc1ccc(Cl)cc1NC(=O)CN(C)C(=O)c1cc(-c2cccs2)nn1-c1ccccc1`, the activity (Tm shift, normalised) is 0.161%.

For `CC(C)(C)C(=O)NCCCNc1ccc([N+](=O)[O-])cc1`, the activity (Tm shift, normalised) was 43.5% (active).

`CN(C)C(=O)C[C@H]1C[C@@H]2c3cc(NC(=O)NC4CCCCC4)ccc3O[C@@H]2[C@@H](CO)O1`: the activity (Tm shift, normalised) was -7.03%.

Regarding `C[C@H]1CN([C@@H](C)CO)S(=O)(=O)c2ccc(-c3cccnc3)cc2O[C@H]1CN(C)C(=O)C1CCCCC1`, the activity (Tm shift, normalised) is 0.041%.

For the compound `COC(=O)[C@@H]1[C@@H](CO)[C@@H]2Cn3c(ccc(-c4ccc(OC)cc4)c3=O)[C@@H]2N1C`, the activity (Tm shift, normalised) is 0.199%.

On to `OC[C@@H]1Nc2ccc(-c3ccc(F)cc3)cc2[C@@H]2[C@H]1CCN2Cc1ccc(F)cc1`, for which the activity (Tm shift, normalised) is -0.323%.
